{"source": "PubChem BioAssay (NCI)", "note": "Compounds without any hit were thinned out: in the full panel of roughly 83,000, 20% have a hit.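 48-hour exposure, single concentration, 96-well plates; percent growth endpoint where 0 means no net growth. Active: below 10.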 Calls of active or inactive are those of the source."}
{"test_system": "DU-145 prostate", "test": "NCI-60 one-dose screen, 48 h (100 = growth as untreated, 0 = no growth, -100 = all killed)", "conditions": "10 µM unless noted"}
{"molecule": "CC(C)Cc1ccc(C(C)C(=O)NCc2ccc(Cn3c(=O)sn(-c4ccc(Cl)cc4)c3=O)cc2)cc1", "note": "(configuration not stated)", "growth": "84.4% (inactive)"}
{"molecule": "COc1ccc(Cn2nc3c(c2-c2cc(OC)c(OC)c(OC)c2)-c2oncc2CC3)cc1", "growth": "105% (inactive)"}
{"molecule": "Cc1ccc(C(c2c(O)c3cc(Br)ccc3[nH]c2=O)c2c(O)c3cc(Br)ccc3[nH]c2=O)cc1", "growth": "102% (inactive)"}
{"molecule": "CN1CCN(Cc2ccc(NC(=O)c3cncc(C#Cc4cnccc4C(F)(F)F)c3)cc2C(F)(F)F)CC1", "growth": "105% (inactive)"}
{"molecule": "COc1ccc(/C=C/c2n[nH]c3ccc(N4CCOC4=O)cc23)cc1", "growth": "14.7% (inactive)"}
{"molecule": "COc1cc2nnn3c4ncccc4c(N=O)c3c2cc1OC", "growth": "102% (inactive)"}
{"molecule": "Cc1cc2nc(-c3ccccc3)c(-c3ccccc3)nc2cc1C", "growth": "112% (inactive)"}
{"molecule": "Cc1ccc2[nH]c(=O)cc(-n3nncc3COc3ccc(C=O)cc3)c2c1", "growth": "105% (inactive)"}
{"molecule": "CCCOc1nc(SCCC)nc2c1cnn2-c1ccccc1", "growth": "110% (inactive)"}
{"molecule": "NC(=O)c1cccc(-c2ccccc2N2CCCCC2)c1", "growth": "99.8% (inactive)"}
{"molecule": "COc1cc2ncnc(Nc3ccc(C(=O)/C=C/c4ccc(C(F)(F)F)cc4F)cc3)c2cc1OC", "growth": "107% (inactive)"}
{"molecule": "CC(=O)OCCCCCNc1ccccc1", "growth": "106% (inactive)"}
{"molecule": "O=C(Nc1sc2c(c1C(=O)O)CCCC2)c1cccc(C(F)(F)F)c1", "growth": "94.2% (inactive)"}
{"molecule": "CCN1C(=O)N(CC)C2NC(SC)=NC21", "note": "(configuration not stated)", "growth": "111% (inactive)"}
{"molecule": "C/C(=C(/c1ccccc1)c1ccc(OCC(O)CN2CCOCC2)cc1)c1ccccc1", "note": "(configuration not stated)", "growth": "98.1% (inactive)"}
{"molecule": "COc1ccc(C(=O)c2cc3c(N)c(C(=O)Nc4ccc(Br)cc4)sc3nc2C)cc1", "growth": "79.5% (inactive)"}
{"molecule": "CCOC(=O)Oc1c(OC)cc(C(=O)O[C@@H]2C[C@@H]3CN4CCc5c([nH]c6cc(OC)ccc56)[C@H]4C[C@@H]3[C@H](C(=O)OC)[C@H]2OC)cc1OC", "growth": "81.5% (inactive)"}
{"molecule": "COc1ccc(-c2nc(N/N=C/c3ccco3)nc(N3CCOCC3)c2C#N)cc1", "growth": "93.2% (inactive)"}
{"molecule": "CCC(=O)c1ccc(O)c(OC)c1", "growth": "113% (inactive)"}
{"molecule": "COc1ccc(-c2nc(N=Nc3c(O)[nH]c4ccccc34)nc(N3CCOCC3)c2C#N)cc1", "growth": "63.7% (inactive)"}
{"molecule": "CCCCCCCCCCCCCCCC(=O)OC[C@@]1(O)C[C@@]23CC[C@@H]4C(C)(C)[C@H](O)CC[C@@]4(C)[C@@H]2CC[C@H]1C3", "growth": "108% (inactive)"}
{"molecule": "FC(F)(F)Oc1cccc(-c2cc(NCCCCCCNc3cc(-c4cccc(OC(F)(F)F)c4)nc4ccc(N5CCCC5)cc34)c3cc(N4CCCC4)ccc3n2)c1", "growth": "-5.9% (active)"}
{"molecule": "COc1ccc(C2=C(c3ccccc3)c3ccc(OC(C)=O)cc3OC2(C)C)cc1", "growth": "105% (inactive)"}
{"molecule": "Cc1c2c(cc[n+]1Cc1ccc(F)cc1)c1ccc(OCc3cccc(F)c3)cc1n2Cc1cccc(F)c1", "growth": "-90.8% (active)"}
{"molecule": "CC1=CC2(C)/C=C(C)/C=C\\CC(O)/C=C3/C=CC(=C4C(=O)OC2(CC1C)C4=O)OC3", "note": "(configuration not stated)", "growth": "-85.4% (active)"}
{"molecule": "O=C1OC(=O)C2C1CC=CC2c1ccccc1", "note": "(configuration not stated)", "growth": "94% (inactive)"}
{"molecule": "C=C(C)[C@H]1CC/C(C)=C/CC[C@]2(C)O[C@H]2CC/C(COC(=O)[C@@H](OC(C)=O)[C@H](NC(=O)c2ccccc2)c2ccccc2)=C\\[C@@H]1O", "growth": "102% (inactive)"}
{"molecule": "O=C(O)c1cn(C2CC2)c2cc(N3CCN(C(=O)C[n+]4cccc5ccccc54)CC3)c(F)cc2c1=O", "growth": "91.7% (inactive)"}
{"molecule": "COc1ccc(Nn2c(SCC(=O)Nc3nc(-c4ccc(Cl)cc4)cs3)nc(C)c2C)cc1", "growth": "79.6% (inactive)"}
{"molecule": "Cn1c2c(Cl)c(Cl)ccc2c2cc(N)[nH]c(=O)c21", "growth": "84.2% (inactive)"}
{"molecule": "CC(=O)c1c[nH]c2ccc(-c3ccnc(Nc4ccc(NC(=O)c5cccc(F)c5)c(CN5CCOCC5)c4)n3)cc12", "growth": "2.59% (active)"}
{"molecule": "Clc1nc(Nc2ccccc2)nc(Nc2ccccc2)n1", "growth": "101% (inactive)"}
{"molecule": "O=C1Nc2c(ccc(Cl)c2Cl)/C1=C/c1ccccn1", "growth": "104% (inactive)"}
{"molecule": "Cc1ccc2nc3c(cc2c1)CSc1nnc(-c2ccc[nH]c2=S)n1N3", "growth": "113% (inactive)"}
{"molecule": "CN1CCN(C(=O)[C@]2(C)CC[C@]3(C)CC[C@]4(C)C(=CC(=O)[C@@H]5[C@@]6(C)CCC(=O)NC(C)(C)[C@@H]6CC[C@]54C)[C@@H]3C2)CC1", "growth": "97.6% (inactive)"}
{"molecule": "COc1ccc(-c2nn(Cc3ccccc3)c3c2-c2oncc2CC3)cc1OC", "growth": "97.4% (inactive)"}
{"molecule": "O=c1[nH]c2c(s1)CCCC2CN1CCCCC1", "note": "(configuration not stated)", "growth": "109% (inactive)"}
{"molecule": "CC(C)(C)CC(C)(C)Nc1c(-c2ccc3c(c2)OCO3)nc2cnccn12", "growth": "101% (inactive)"}
{"test_system": "K-562 leukemia", "test": "NCI-60 one-dose screen, 48 h (100 = growth as untreated, 0 = no growth, -100 = all killed)", "conditions": "10 µM unless noted"}
{"molecule": "COc1ccc(Cn2nc3c(c2-c2cc(OC)c(OC)c(OC)c2)-c2oncc2CC3)cc1", "growth": "39.9% (inactive)"}
{"molecule": "CN1CCN(Cc2ccc(NC(=O)c3cncc(C#Cc4cnccc4C(F)(F)F)c3)cc2C(F)(F)F)CC1", "growth": "8.53% (active)"}
{"molecule": "NC(=O)c1cccc(-c2ccccc2N2CCCCC2)c1", "growth": "85.1% (inactive)"}
{"molecule": "COc1cc2ncnc(Nc3ccc(C(=O)/C=C/c4ccc(C(F)(F)F)cc4F)cc3)c2cc1OC", "growth": "58.4% (inactive)"}
{"molecule": "CCN1C(=O)N(CC)C2NC(SC)=NC21", "note": "(configuration not stated)", "growth": "104% (inactive)"}
{"molecule": "C/C(=C(/c1ccccc1)c1ccc(OCC(O)CN2CCOCC2)cc1)c1ccccc1", "note": "(configuration not stated)", "growth": "19.7% (inactive)"}
{"molecule": "COc1ccc(C(=O)c2cc3c(N)c(C(=O)Nc4ccc(Br)cc4)sc3nc2C)cc1", "growth": "71.5% (inactive)"}
{"molecule": "COc1ccc(-c2nc(N/N=C/c3ccco3)nc(N3CCOCC3)c2C#N)cc1", "growth": "87.6% (inactive)"}
{"molecule": "COc1ccc(-c2nc(N=Nc3c(O)[nH]c4ccccc34)nc(N3CCOCC3)c2C#N)cc1", "growth": "75% (inactive)"}
{"molecule": "CCCCCCCCCCCCCCCC(=O)OC[C@@]1(O)C[C@@]23CC[C@@H]4C(C)(C)[C@H](O)CC[C@@]4(C)[C@@H]2CC[C@H]1C3", "growth": "98% (inactive)"}
{"molecule": "FC(F)(F)Oc1cccc(-c2cc(NCCCCCCNc3cc(-c4cccc(OC(F)(F)F)c4)nc4ccc(N5CCCC5)cc34)c3cc(N4CCCC4)ccc3n2)c1", "growth": "-48.7% (active)"}
{"molecule": "Cc1c2c(cc[n+]1Cc1ccc(F)cc1)c1ccc(OCc3cccc(F)c3)cc1n2Cc1cccc(F)c1", "growth": "-15.8% (active)"}
{"molecule": "CC1=CC2(C)/C=C(C)/C=C\\CC(O)/C=C3/C=CC(=C4C(=O)OC2(CC1C)C4=O)OC3", "note": "(configuration not stated)", "growth": "2.75% (active)"}
{"molecule": "C=C(C)[C@H]1CC/C(C)=C/CC[C@]2(C)O[C@H]2CC/C(COC(=O)[C@@H](OC(C)=O)[C@H](NC(=O)c2ccccc2)c2ccccc2)=C\\[C@@H]1O", "growth": "129% (inactive)"}
{"molecule": "COc1ccc(Nn2c(SCC(=O)Nc3nc(-c4ccc(Cl)cc4)cs3)nc(C)c2C)cc1", "growth": "26.9% (inactive)"}
{"molecule": "CC(=O)c1c[nH]c2ccc(-c3ccnc(Nc4ccc(NC(=O)c5cccc(F)c5)c(CN5CCOCC5)c4)n3)cc12", "growth": "4.68% (active)"}
{"molecule": "Cc1ccc2nc3c(cc2c1)CSc1nnc(-c2ccc[nH]c2=S)n1N3", "growth": "93% (inactive)"}
{"molecule": "COc1ccc(-c2nn(Cc3ccccc3)c3c2-c2oncc2CC3)cc1OC", "growth": "90.5% (inactive)"}
{"molecule": "CC(C)(C)CC(C)(C)Nc1c(-c2ccc3c(c2)OCO3)nc2cnccn12", "growth": "72% (inactive)"}
